From PubChem
Hits are enriched below; roughly 10% of the tested compounds scored in any of these assays.
G9a block = blocks human histone lysine methyltransferase G9a | 350,000 tested, 8.8% active | Potency, µM (titrated, usually from 102 µM), for the others: top-dose activity, negative = inhibition, usual class: inhibitors | G9a H3K9 monomethylation, AlphaScreen, 2 h; further: potency means the concentration at half of the fitted maximal effect; nearly all actives have a fitted effect of over 75% in size
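G9a (20 nM) preincubated 15 min RT with compounds, then 500 nM biotinylated H3K9 peptide and 20 uM SAM added; 2 h RT reaction. Monomethyl-H3K9 product detected by AlphaScreen with anti-H3K9me1 antibody, streptavidin donor and anti-rabbit IgG acceptor beads.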
Sfp inh = inhibitors of Bacillus subtilis Sfp phosphopantetheinyl transferase; Potency, µM, for inactives: largest response in the series, negative = inhibition, actives largely listed as inhibitors; Biochemical Sfp PPTase activity, qHTS; 310,000 tested, 3.5% active; Q9F4F7;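 further: the enzyme is Sfp with the accession as filed and its product quenches rhodamine fluorescence; potency means the concentration at half of the fitted maximal effect; 0% = enzyme reaction without inhibitor and -100% = no enzyme wells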
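Reaction rates are the 30-min fluorescence difference (ex 525, em 598 nm) in wells containing 15 nM Sfp, 5 uM rhodamine-CoA and 12.5 uM BHQ-2-YbbR at pH 7.6 with 10 mM MgCl2.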
PLK1 PBD inh = PLK1 (human) polo-box domain binding inhibition | P53350 | Plk1 PBD binding of FITC phosphopeptide, fluorescence polarization | Potency, µM, without a hit: max response, negative = inhibition, actives largely listed as inhibitors | 360,000 tested, 2.8% active; further: potency means the concentration at half of the fitted maximal effect; series mostly up to about 57 µM; nearly all actives have a fitted effect of over 65% in size
VDR inh = vitamin D3 receptor (human) inhibition; Potency, µM, for the others: max response, negative = inhibition, hits mostly inhibitors; VDR-SRC2-3 peptide fluorescence polarization, 2 h; P11473; 400,000 tested, 0.93% active; AID 504847; further: potency means the concentration at half of the fitted maximal effect
Target sequence (P11473 whole entry, looked up): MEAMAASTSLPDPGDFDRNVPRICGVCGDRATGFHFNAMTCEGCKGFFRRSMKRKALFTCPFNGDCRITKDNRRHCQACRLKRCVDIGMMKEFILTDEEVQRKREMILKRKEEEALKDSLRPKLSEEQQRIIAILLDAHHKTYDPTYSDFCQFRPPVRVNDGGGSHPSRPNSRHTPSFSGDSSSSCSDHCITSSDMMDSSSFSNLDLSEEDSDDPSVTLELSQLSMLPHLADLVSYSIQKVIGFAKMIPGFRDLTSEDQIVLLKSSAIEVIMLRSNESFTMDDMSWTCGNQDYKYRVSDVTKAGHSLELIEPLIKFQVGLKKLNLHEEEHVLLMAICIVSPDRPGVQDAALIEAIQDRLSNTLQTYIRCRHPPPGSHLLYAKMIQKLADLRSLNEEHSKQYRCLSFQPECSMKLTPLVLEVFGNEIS
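Fluorescence polarization assay of small-molecule disruption of VDR binding to coregulator peptide SRC2-3. Compounds and controls pin-transferred, then read after 2 h incubation at ambient room temperature.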
Mm-Cpn inhibitor = inhibitors of Methanococcus maripaludis chaperonin TRiC (MmCpn) | purified Mm-Cpn ATPase, ADP Transcreener TR-FRET | Potency, µM (titrated, usually from 76.9 µM), inactives show at the top dose activity, negative = inhibition, usual class: inhibitors | 330,000 tested, 0.031% active | AID 504842; further: potency means the concentration at half of the fitted maximal effect; nearly all actives have a fitted effect of over 80% in size
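Compound-treated chaperonin, 25 nM final, turns over 10 uM ATP at 37°C for 30 min following a 10 min preincubation; ADP generated competes with ADP-d2 for Eu-cryptate antibody, lowering FRET.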
CCT chaperon mod = changes cytosolic chaperonin activity | purified chaperonin ATPase assay, HTRF ADP detection, 30 min | activity change, % (no concentration beside the values), hits read low | 360,000 tested, 0.3% active | AID 651819; in the data active means activity change below about -30%
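Nucleotide hydrolysis assay: TRiC at 20–40 nM final (set by batch activity) with 10 uM ATP, 30 min at 37 °C, in presence of 76 uM compound. Detection by competitive ADP HTRF, 30 min ambient.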
An asterisk follows results filed as active; ? = inconclusive; / = not tested or not shown; [ ] = remark or other dose. Unless noted, the call rests on the fitted dose curve; in most records, active means well fitted curve in the direction sought with a large enough effect; inconclusive means small, poorly fitted or top-dose-only effect, or another doubt; inactive means no such curve, though single readings can be large; an effect the other way counts as inactive or inconclusive. Unless noted, on the % scale 0 is the no-effect control and ±100 the full control effect.

SMILES | G9a block | Sfp inh | PLK1 PBD inh | VDR inh | Mm-Cpn inhibitor | CCT chaperon mod
CNS(=O)(=O)c1ccc2nc(NC(=O)c3ccc(N4C(=O)CCC4=O)cc3)sc2c1 | 3.5µM* | 14µM* | 7.5µM* | ? | -3% | 1
CCOc1ccc(NC(=O)c2cc3cc(C)ccc3n2C)cc1 | 6%[59 µM] | / | / | 7% | / | /
Fc1ccc(-c2n[nH]c(=S)n2Cc2ccccc2)cc1 | ? | -10% | -9% | -16% | -19% | -2
Cc1cc(/C=C2\C(=N)N3N=C(c4ccco4)SC3=NC2=O)c(C)n1Cc1ccccc1 | 28µM* | ? | 27µM* | 6% | -6% | 3
CCOc1ccccc1N1CC(C(=O)N2CCN(Cc3ccc(C#N)cc3)CC2)CC1=O (stereo not drawn) | -8%[2.33 µM] | / | 3% | 12% | 2% | 1
CCc1ccc2occ(CC(=O)Nc3c(C(=O)c4ccc(F)cc4)oc4ccccc34)c2c1 | ? | / | / | 2% | / | /
O=C(Cn1ncc2c1-c1ccccc1OC2)N(Cc1ccco1)C1CCCCC1 | ? | -10% | -9% | -7% | 1% | -2
CN(CCc1cn[nH]c1)C(=O)CC1C(=O)NCCN1Cc1ccccc1C(F)(F)F (stereo not drawn) | 45µM* | -21% | -10% | 21% | -2% | 0
CCOC(=O)/C(=N\Nc1cc(Cl)ccc1Cl)N1CCN(CC)CC1 | ? | -1% | -19% | -10% | 0% | -1
CCOCCCNS(=O)(=O)c1ccc(NC(=O)c2ccc(OC)c([N+](=O)[O-])c2)cc1 | 11% | 17% | 3.4µM* | ? | 5% | 0
Cc1cc(C(F)(F)F)nc(SCCN2CCOCC2)c1C#N | 13µM* | -26% | ? | -4% | 0% | 0
CS(=O)(=O)N1CCN(c2ccc(NC(=O)c3ccc([N+](=O)[O-])o3)cc2)CC1 | ? | 9% | -2% | 11% | 0% | 0
O=C(COC(=O)c1cccc(NC(=O)c2ccc(Br)cc2)c1)c1ccc(Cl)cc1 | 5%[59 µM] | / | / | -2% | / | /
COc1ccc(/C=N/c2oc(-c3ccccc3)cc2C#N)cc1OC | ? | 79µM* | ? | 18% | -2% | -3
COc1cc(/C=N/NC(=O)C(N)=O)cc(OC)c1O | ? | -5% | -22% | 5% | -2% | -4
Clc1ccc(-c2ccc(C=Nc3ccc(N4CCOCC4)cc3)o2)cc1 | -48%[59 µM] | 18% | 1% | -6% | -10% | -1
CCS(=O)(=O)N1CCC(C(=O)Oc2ccc(Cl)cc2)CC1 | ? | 11% | 27µM* | -12% | 1% | 1
CC(C)(C)n1nnnc1C(c1ccccc1)N1CCN(c2ccccc2)CC1 (stereo not drawn) | / | / | -13% | / | / | -2
COC(=O)C/C=C\[C@@H](C)[C@@H](/C=N\OCC[C@H]1C=C[C@H](OC(C)=O)[C@@H](COC(C)=O)O1)NS(=O)(=O)c1ccc(C)cc1 | / | 4% | / | / | / | /
Cc1cccc(NC(=O)c2c(NC(=O)c3ccco3)sc3c2CCC(C(C)(C)C)C3)c1 (stereo not drawn) | 3%[59 µM] | / | / | -16% | / | /
O=C(C[n+]1cccc(C(=O)N/N=C/c2cccc([N+](=O)[O-])c2)c1)c1ccccc1 | 50µM* | / | -6% | 1% | -2% | 0
Cc1cc(C(=O)C(C)Cl)c(C)n1Cc1ccco1 (stereo not drawn) | ? | -8% | 21µM* | -10% | -2% | -1
O=C(Nc1ccccc1F)c1ccc2ncsc2c1 | 45µM* | -12% | -5% | 0% | -1% | -4
COc1ccc(Cn2c(SCc3ccc(C(=O)NC(C)c4ccccc4)cc3)nc3cccnc32)cc1 (stereo not drawn) | -2%[59 µM] | / | / | -1% | / | /
CC(=O)c1sc(NCc2ccccc2)nc1C | 71µM* | -4% | -6% | -4% | -2% | -3
O=C(Nc1cccc(S(=O)(=O)N2CCOCC2)c1)c1ccccn1 | 25µM* | 5% | -7% | -7% | 1% | -2
Cc1cccc(-n2c(O)c(/C=N/NC(=O)c3ccccc3Cl)c3ccccc3c2=O)n1 | ? | 13% | 4% | -4% | -2% | -46*
Cc1cc(C)c(S(=O)(=O)NCC(c2ccc(N(C)C)cc2)N2CCOCC2)c(C)c1 (stereo not drawn) | ? | / | / | 10% | / | /
CC(C)CC(=O)NC(=S)Nc1cc(C(F)(F)F)ccc1N1CCOCC1 | 79µM* | 18% | -12% | -8% | 1% | 1
